NS1 inh – blocks influenza NS1 protein function; Potency, µM (series often up to 46.1 µM), without a hit: at the top dose activity, positive = more growth; 270,000 compounds, 0.4% hits; AID 2326; calls by dose curve; also: potency is read from the fitted curve at half-maximal effect; actives are rising curves; nearly all actives have a fitted effect of over 50% in size
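OD600 was taken as the measure of yeast growth restored by compound in an NS1-expressing S. cerevisiae strain. Cells had been washed out of glucose medium and diluted 1:100 into galactose -URA medium, pH 6.0.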
Pf growth 96h – P. falciparum growth inhibition at 96 hours. P. falciparum luciferase reporter growth, 96 h. 320,000 compounds, 6.9% hits. Potency, µM (highest dose often 28.7 µM), for inactives: at the highest dose activity change, negative = inhibition, actives largely listed as inhibitors; also: potency is read from the fitted curve at half-maximal effect; % is scaled to controls: 0 for no effect and ±100 for the full control effect
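Delayed-death screen, second-generation endpoint: infected erythrocytes, 2% hematocrit, 0.05% parasitemia final; 96 hours at 37 C, 5% CO2; luciferase detection reagent; luminescence decrease equals reduced growth.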
Pf growth 48h – inhibits P. falciparum growth in the first generation, 48 h. AID 504832. Potency, µM (top dose mostly 28.7 µM), for the others: at the top dose activity change, negative = inhibition, usual class: inhibitors. 310,000 compounds, 5.9% hits. P. falciparum luciferase growth in erythrocytes, 48 h; also: potency is read from the fitted curve at half-maximal effect; % is scaled to controls: 0 for no effect and ±100 for the full control effect
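Erythrocytes infected with P. falciparum carrying an integrated firefly luciferase reporter (2% hematocrit, 0.1% parasitemia final) were exposed to compounds in RPMI 1640 with 0.5% Albumax at 37 C, 5% CO2. Growth inhibition was scored as reduced luminescence.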
CHX counter – counter-screen hit for Shiga toxin inhibitors, cycloheximide; cell reporter, cycloheximide protein synthesis inhibition counterscreen; max response, %; 300,000 compounds, 12% hits; in the data active = max response mostly above about 13%, no sharp cut-off; inactive = mostly below about 14%; also: read at 38.3 µM for the half of the compounds with a filed dose; 0% is about no effect
FBPA Giardia inh – inhibitors of Giardia lamblia fructose-1,6-bisphosphate aldolase | 290,000 compounds, 0.71% hits | A8B2U2 | AID 2451 | Potency, µM (titrated, usually from 59.6 µM), without a hit: at the highest dose activity, negative = inhibition, usual class: inhibitors | purified Giardia FBPA; also: potency is read from the fitted curve at half-maximal effect; % is scaled to controls: 0 for no effect and ±100 for the full control effect; nearly all actives have a fitted effect of over 55% in size
Target sequence (A8B2U2 whole entry, looked up): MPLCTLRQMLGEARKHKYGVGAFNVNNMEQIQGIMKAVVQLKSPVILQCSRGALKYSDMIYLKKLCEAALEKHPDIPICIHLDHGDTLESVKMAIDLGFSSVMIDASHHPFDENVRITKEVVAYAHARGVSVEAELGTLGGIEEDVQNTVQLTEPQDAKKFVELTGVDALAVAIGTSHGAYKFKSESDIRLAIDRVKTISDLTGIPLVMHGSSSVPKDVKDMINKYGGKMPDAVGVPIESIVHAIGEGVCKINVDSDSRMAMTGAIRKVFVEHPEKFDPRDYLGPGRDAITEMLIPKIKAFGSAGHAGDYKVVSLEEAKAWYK
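Giardia FBPA (40 nM reagent) was preincubated 10 min at RT with compound (up to 57.5 uM final), then substrate plus GAPDH/TPI/NAD/arsenate coupling system with diaphorase/resazurin was added; resorufin fluorescence (525/598 nm) was read after 20 min.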
Shiga toxin inh – blocks Shiga toxin action in Vero cells | 290,000 compounds, 9.2% hits | Vero cells, Shiga toxin protein synthesis inhibition reporter | inhibition, % at 38.7 µM; in the data active = inhibition mostly above about 28%, no sharp cut-off; inactive = mostly below about 43%; also: 0% is about no effect
* hit, by the source's call; ? = inconclusive; / = no result shown; [ ] = dose if it differs, or a comment. Most compounds without a hit are left out; they make up all but 21% or so of the library. Unless noted, calls follow the shape of the dose curve; as a rule, active = well fitted curve in the direction sought with a large enough effect; inconclusive = small, poorly fitted or top-dose-only effect, or another doubt; inactive = no such curve, though single readings can be large; an effect the other way counts as inactive or inconclusive.

SMILES | NS1 inh | Pf growth 96h | Pf growth 48h | CHX counter | FBPA Giardia inh | Shiga toxin inh
CCC(CC)NC(=O)COn1nnc2ccc(S(=O)(=O)N3CCOCC3)cc21 | / | 7% | 1% | / | / | /
CN(C)C(=O)COC(=O)c1ccccc1Nc1ccc(SC(F)F)cc1 | -27% | 46% | 67% | 32* | -15% | 89
CCOC(=O)CNC(=O)O[C@@H]1C(=O)c2cc(Br)ccc2O[C@H]1c1ccc2c(c1)OCO2 | / | / | / | / | -1% | /
COc1ccc(Cl)cc1S(=O)(=O)N(C)CC(=O)NCc1ccccn1 | 11% | 27% | 12% | -5 | -1% | 11
CCCCn1c(NC(=O)c2ccco2)c(C(=O)OCC)c2nc3ccccc3nc21 | -38% | ? | ? | -1 | 5µM* | -4
COc1cc(C2OC(=O)c3c2ccc(OC)c3OC)ccc1O (centres undefined) | / | -21% | 7.4µM* | / | / | /
Cc1ccc(O)c(NC(=O)c2ccc3c(c2)C(=O)N(Cc2cccnc2)C3=O)c1 | 5% | ? | 1% | 3 | 7% | 10
COc1ccc2c(c1)Cc1sc(NC(=O)c3ccccc3)nc1-2 | -2% | 2.9µM* | / | 48* | -27% | 145*
Cc1ccccc1NC(=O)c1ccc(-c2ccc(Cl)cc2Cl)o1 | -66% | 40% | / | 21* | 1% | 41
Cc1c(OCC(=O)C(C)(C)C)ccc2c(-c3ccccc3)cc(=O)oc12 | -24% | ? | -2% | 6 | -5% | 50
CC(C)(C)OC(=O)N[C@H](C(=O)OC(C)(C)C)c1ccccc1 | / | ? | 21% | / | / | /
COc1cccc(NC(=O)CSc2nc3ccccc3nc2N2CCCC2)c1 | -4% | 1% | ? | 37* | -12% | 57*
CCOC(=O)N1CCN(C(=O)C(=O)Nc2ccc3nc4n(c(=O)c3c2)CCCCC4)CC1 | 9% | -32% | / | -5 | 4% | 25
O=C(CN1CCc2cc3c(cc2C1)OCCCO3)Nc1ccc(S(=O)(=O)N2CCCC2)cc1 | -1% | 13µM* | ? | -4 | / | 10
CC1(c2ccc3c(c2)OCCO3)NC(=O)N(CC(=O)Nc2ccccc2F)C1=O (centres undefined) | / | 44% | 3% | / | / | /
COc1cc2c(cc1OC)CN(C(=O)c1ccc(OC)c(S(=O)(=O)N3CCOCC3)c1)CC2 | -12% | / | ? | 24* | 3% | 38
CCOC(=O)N1CCC(n2c(SCC(=O)NCCc3ccc(S(N)(=O)=O)cc3)nc3ccccc3c2=O)CC1 | / | -26% | ? | -2 | 6% | -4
Cc1cc(NC(=O)c2cc3ccccc3o2)cc(C)c1OCC(=O)N1CCOCC1 | -7% | 38% | -12% | 9 | -29% | 7
Cc1cc(C)c(C)c(OCC(=O)N2CCOCC2)c1 | 6% | 13µM* | / | -8 | 11% | 3
O=C(COC(=O)Cn1cnc2ccccc2c1=O)NCc1ccccc1 | / | 5% | 8% | / | / | /
COc1cccc(OC)c1NC(=O)Cn1nc(C)c2ccccc2c1=O | 13% | ? | 15% | -3 | 7% | -4
Cc1ccc(S(=O)(=O)NCC(=O)OCc2nnc(-c3ccccc3)o2)cc1C | -84% | / | 20% | 20* | -3% | 13
Nc1cccc(Oc2ccc3c(c2)C(=O)NC3=O)c1 | -8% | 56% | 22% | -3 | -8% | /
Brc1ccccc1-c1nnc(-c2cccnc2)o1 | -8% | 2% | 85% | 30* | 2% | 49*
FC(F)(F)c1cccc(NC(=S)Nc2cccc(NC(=S)Nc3cccc(C(F)(F)F)c3)n2)c1 | -3% | ? | 12µM* | 24* | -4% | 44*
SMILES | NS1 inh | Pf growth 96h | Pf growth 48h | CHX counter | FBPA Giardia inh | Shiga toxin inh
COc1cc(C2NC(=S)NC(C)=C2C(=O)Nc2ccc(C)cc2)ccc1O (centres undefined) | -5% | -6% | 70% | 45* | -5% | 71*
COc1ccc([C@H]2CC(=O)C=C(c3ccc(C(=O)O)cc3)C2)cc1OC | / | ? | 19% | / | / | /
CCOc1ccc(NC(=O)CNC(=O)c2ccc([N+](=O)[O-])cc2)cc1 | / | ? | 7%[5.75 µM] | -1 | 6% | 2
COc1ccc(CN(C2CCCC2)S(=O)(=O)c2ccc(-n3cnnn3)c(OC)c2)cc1OC | -34% | ? | 15µM* | -2 | 0% | -4
CSC1=NC(=O)/C(=C/c2ccc(SC)cc2)S1 | / | 160% | 212% | 31* | 11% | 96
CN(C)C(=O)N1CCN(c2nc(-c3ccccc3)cs2)CC1 | -18% | 17% | 2% | 35* | 1% | 52*
CCOC(=O)c1cnc2ccccc2c1NCCc1ccc(OC)c(OC)c1 | -1% | 1.7µM* | 12µM* | -2 | 3% | -23
COc1ccc(NC(=O)CSc2nc(O)cc(=O)n2-c2ccccc2)cc1 | 27% | 40% | 1% | 14 | / | -7
COc1ccc(CN2CCCC(C(=O)c3ccc4c(c3)OCO4)C2)c(F)c1 (centres undefined) | 5% | 4% | -5% | 0 | -8% | -2
O=C(NCc1ccc2c(c1)OCO2)C1CCCN1C(=O)Nc1cccc(Cl)c1 (centres undefined) | -5% | ? | 15% | 10 | 1% | 7
Clc1ccc(-n2ncc3c(N4CCCCCC4)ncnc32)cc1 | 14% | 95% | 62% | 21* | -1% | 33
CCCCc1cc(=O)oc2cc(OS(C)(=O)=O)ccc12 | -20% | 58% | 24% | 20* | -4% | -33
O=C(O)/C=C/C(=O)NC1CC1 | / | ? | 6% | -2 | 4% | 3
COc1ccc(OCCC(=O)NCCN2CCOCC2)cc1 | / | 42% | 6% | -3 | -7% | 13
NC(=NCc1ccco1)NC(=O)c1ccc(Cl)cc1 | -19% | 3% | 44% | 25* | 0% | 76*
COc1ccc(CCNC(=O)Cn2cnc3c(cnn3C(C)(C)C)c2=O)cc1OC | -8% | 10µM* | 7% | 6 | 2% | -5
C=CCCC(=O)Nc1nc(C)c(-c2csc(Nc3ccccc3OC)n2)s1 | 1% | 17µM* | 9.3µM* | -2 | 4% | -11
Cc1cccc(NC(=O)CSc2cc(C)c(C#N)c3nc4ccccc4n23)c1 | -1% | 32% | ? | -2 | -6% | 3
Cn1c2ccccc2c(=O)c2ccc(C#CC3(N)CCCCC3)cc21 | 17% | ? | 19% | 45* | 3% | 85*
O=C(CN1C(=O)c2ccccc2C1=O)c1ccccc1 | -1% | 97% | / | 20 | -2% | 36
CCOC(=O)C1CCCN(C(=O)c2ccc(Cl)c(S(=O)(=O)N3CCCCCC3)c2)C1 (centres undefined) | / | ? | ? | 5 | -1% | -14
COC(=O)CN(n1cnnc1)S(=O)(=O)c1ccccc1 | ? | 12µM* | 9% | 9 | 0% | -16
CC(C)C[C@H](NC(=O)[C@H](CCCCN)NC(=O)CNC(=O)[C@H](CC(C)C)NC(=O)[C@@H](N)C(C)C)C(=O)N[C@@H](CO)C(=O)N[C@@H](CCC(N)=O)C(=O)N[C@@H](CCC(=O)O)C(=O)N[C@@H](CC(C)C)C(=O)N[C@@H](Cc1cnc[nH]1)C(=O)N[C@@H](CCCCN)C(=O)N[C@@H](CC(C)C)C(=O)N[C@@H](CCC(N)=O)C(=O)N[C@H](C(=O)N[C@@H](Cc1ccc(O)cc1)C(=O)N1CCC[C@H]1C(=O)N[C@@H](CCCNC(=N)N)C(=O)N[C@H](C(=O)N[C@@H](CC(N)=O)C(=O)N[C@H](C(=O)NCC(=O)N[C@@H](CO)C(=O)NCC(=O)N[C@H](C(=O)N1CCC[C@H]1C(N)=O)[C@@H](C)O)[C@@H](C)O)[C@@H](C)O)[C@@H](C)O | / | / | / | -7 | 7% | 8
Nc1ncc(O)c(N)n1 | / | / | / | 2 | ? | -4
O=C(CNc1ccccc1)N/N=C/c1ccc([N+](=O)[O-])o1 | -4% | 2.6µM* | 3.7µM* | 1 | -5% | 19
